Measured values as given in PubChem BioAssay AID1159580 (chemical genetic matrix, 2015).
Where “and” joins values, the source holds several entries; their conditions need not be identical. Equal entries are not always repeated. Out of some 5,500 compounds screened, about 2,000 (36%) were called active. Roughly 18% stayed inconclusive and do not appear here. The list shows a part of the results. Values without a mark were called inactive. Cut-off read from the data, not from the text of the source: active = normalized growth mostly below about 0.91 (no sharp cut-off); inconclusive = no clear call, values can overlap the other calls; inactive = mostly above about 0.92.

Assay: chemical genetic growth profiling, strain panel (AID 1159580);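 note: tested at 20 µM; growth read once vehicle control cultures reached saturation at 30 °C; 1 = growth at the plate median or of vehicle wells; lower values mean less growth of the strain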
Settings: S. cerevisiae deletion strains, growth OD

Compound: COc1cc2ccc(=O)oc2c(O)c1O
- normalized growth (locus YBR021W, strain FUR4, hits give low values): 1.03
- normalized growth (locus YBR229C, strain ROT2, hits give low values): 0.957
- normalized growth (locus YCL029C, strain bik1, hits give low values): 1.01
- normalized growth (locus YDL035C, strain GPR1, hits give low values): 1.01
- normalized growth (locus YDL074C, strain BRE1, hits give low values): 1.05
- normalized growth (locus YDL101C, strain DUN1, hits give low values): 0.984
- normalized growth (locus YDL185W, strain tfp1, hits give low values): 0.983
- normalized growth (locus YDL192W, strain arf1, hits give low values): 1
- normalized growth (locus YDR101C, strain arx1, hits give low values): 1.01
- normalized growth (locus YDR162C, strain NBP2, hits give low values): 0.934
- normalized growth (locus YDR318W, strain mcm21, hits give low values): 0.992
- normalized growth (locus YDR388W, hits give low values): 1
- normalized growth (locus YDR502C, strain sam2, hits give low values): 0.986
- normalized growth (locus YEL061C, strain CIN8, hits give low values): 0.995
- normalized growth (locus YER110C, hits give low values): 0.995
- normalized growth (locus YER155C, strain BEM2, hits give low values): 1.03
- normalized growth (locus YER167W, strain BCK2, hits give low values): 1.01
- normalized growth (locus YGL078C, strain dbp3, hits give low values): 1.01
- normalized growth (locus YGL086W, strain mad1, hits give low values): 1.04
- normalized growth (locus YGL248W, strain PDE1, hits give low values): 0.979
- normalized growth (locus YGR078C, strain PAC10, hits give low values): 0.98
- normalized growth (locus YGR135W, strain pre9, hits give low values): 0.966
- normalized growth (locus YGR252W, strain gcn5, hits give low values): 0.959
- normalized growth (locus YHR030C, strain SLT2, hits give low values): 1.01 and 1.04
- normalized growth (locus YHR079C, strain IRE1 (second series), hits give low values): 0.996
- normalized growth (locus YHR079C, strain IRE1, hits give low values): 1.03
- normalized growth (locus YHR094C, strain hxt1, hits give low values): 0.987
- normalized growth (locus YHR129C, strain ARP1, hits give low values): 0.995
- normalized growth (locus YHR200W, strain rpn10, hits give low values): 0.988
- normalized growth (locus YIL066C, strain RNR3, hits give low values): 0.996
- normalized growth (locus YIL073C, strain SPO22, hits give low values): 0.997
- normalized growth (locus YIL125W, strain kgd1, hits give low values): 1
- normalized growth (locus YIR030C, strain dcg1, hits give low values): 1
- normalized growth (locus YJL095W, strain BCK1, hits give low values): 0.956 and 1.01
- normalized growth (locus YJL134W, strain LCB3, hits give low values): 1
- normalized growth (locus YJL168C, strain set2, hits give low values): 0.992
- normalized growth (locus YJL187C, strain SWE1 (second series), hits give low values): 0.991
- normalized growth (locus YJR043C, strain POL32, hits give low values): 1.01
- normalized growth (locus YJR066W, strain TOR1, hits give low values): 0.978
- normalized growth (locus YJR075W, strain HOC1, hits give low values): 1.01
- normalized growth (locus YKL009W, strain mrt4, hits give low values): 1.13 [resistant] (active)
- normalized growth (locus YKL068W, hits give low values): 0.982
- normalized growth (locus YKL085W, strain MDH1 (second series), hits give low values): 1
- normalized growth (locus YKL085W, strain MDH1, hits give low values): 1
- normalized growth (locus YKR001C, strain vps1, hits give low values): 1
- normalized growth (locus YLR039C, strain RIC1, hits give low values): 1
- normalized growth (locus YLR058C, strain SHM2, hits give low values): 1
- normalized growth (locus YLR102C, strain apc9, hits give low values): 1
- normalized growth (locus YLR113W, strain HOG1, hits give low values): 0.984
- normalized growth (locus YLR262C, strain YPT6, hits give low values): 0.955
- normalized growth (locus YLR268W, strain sec22, hits give low values): 1.03
- normalized growth (locus YLR330W, strain CHS5, hits give low values): 1
- normalized growth (locus YLR342W, strain FKS1 (second series), hits give low values): 1.06
- normalized growth (locus YLR371W, strain rom2, hits give low values): 0.981
- normalized growth (locus YLR418C, strain cdc73, hits give low values): 0.971
- normalized growth (locus YML016C, strain PPZ1, hits give low values): 0.996
- normalized growth (locus YML032C, strain rad52, hits give low values): 1.01
- normalized growth (locus YML124C, strain tub3, hits give low values): 0.997
- normalized growth (locus YMR078C, strain ctf18, hits give low values): 0.991
- normalized growth (locus YMR223W, strain ubp8, hits give low values): 1.01
- normalized growth (locus YMR307W, strain GAS1, hits give low values): 1.05
- normalized growth (locus YNL067W, strain RPL9B, hits give low values): 0.983
- normalized growth (locus YNL128W, strain TEP1, hits give low values): 0.96
- normalized growth (locus YNL183C, strain NPR1, hits give low values): 0.976
- normalized growth (locus YNL233W, strain BNI4, hits give low values): 1
- normalized growth (locus YNL250W, strain rad50, hits give low values): 1
- normalized growth (locus YNL271C, strain bni1, hits give low values): 1
- normalized growth (locus YNL298W, strain CLA4, hits give low values): 0.997
- normalized growth (locus YNL307C, strain MCK1, hits give low values): 1.01
- normalized growth (locus YNL322C, strain KRE1, hits give low values): 0.99
- normalized growth (locus YNR052C, strain pop2, hits give low values): 0.993
- normalized growth (locus YOL006C, strain TOP1, hits give low values): 1.11
- normalized growth (locus YOL012C, strain htz1): 0.802
- normalized growth (locus YOL147C, strain pex11, hits give low values): 1.01
- normalized growth (locus YOR061W, strain CKA2, hits give low values): 0.988
- normalized growth (locus YOR069W, strain VPS5, hits give low values): 1.01
- normalized growth (locus YOR136W, strain idh2, hits give low values): 1.01
- normalized growth (locus YOR144C, strain elg1, hits give low values): 0.994
- normalized growth (locus YOR184W, strain ser1, hits give low values): 0.983
- normalized growth (locus YOR231W, strain MKK1, hits give low values): 1.01
- normalized growth (locus YOR316C, strain cot1, hits give low values): 0.997
- normalized growth (locus YPL256C, strain CLN2, hits give low values): 1.03
- normalized growth (locus YPR119W, strain clb2, hits give low values): 0.991
- normalized growth (locus YPR141C, strain kar3, hits give low values): 0.997
- normalized growth (locus YPR163C, strain tif3, hits give low values): 0.985
- normalized growth (locus YPR167C, strain met16, hits give low values): 0.994
- normalized growth (strain wtn01, hits give low values): 1.03
